CHT block: inhibitors of human choline transporter CHT; Q9GZV3; AID 488975; 310,000 tested, 0.86% active; B-score at 10 µM; CHT-expressing cells, membrane potential dye, choline response; stronger effect = lower value;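 active = B-score over 3 SD under the library average, and starting fluorescence ratio not unusually high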;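 note: choline stimulus applied at its EC90 after an EC20 pre-addition; B-score computed on integrated fluorescence ratio after choline addition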
CHT allo act: allosterically activates the human high affinity choline transporter. B-score at 10 µM. 310,000 tested, 0.49% active. Q9GZV3. CHT-expressing cells, membrane potential dye, choline EC20; stronger effect = higher value; LV-AA mutant CHT in HEK293 cells. AID 488977;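 active = initial fluorescence not abnormally high and integrated response B-score, plate-corrected, over 3 SD above library mean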
IDE cell inh: cellular human IDE inhibition; 320,000 tested, 0.41% active; AID 434962; P14735; inhibition, % at 5.59 µM; HEK cells, FAbetaB cleavage, fluorescence polarization;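 active = percent inhibition above the average of all tested compounds plus 3 SD, set per screening campaign, cut at about 16% in these data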;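 note: IDE supplied by intact live HEK cells; FP after avidin binding of uncleaved biotin substrate so inhibition keeps polarization high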
Target sequence (P14735 whole entry, looked up): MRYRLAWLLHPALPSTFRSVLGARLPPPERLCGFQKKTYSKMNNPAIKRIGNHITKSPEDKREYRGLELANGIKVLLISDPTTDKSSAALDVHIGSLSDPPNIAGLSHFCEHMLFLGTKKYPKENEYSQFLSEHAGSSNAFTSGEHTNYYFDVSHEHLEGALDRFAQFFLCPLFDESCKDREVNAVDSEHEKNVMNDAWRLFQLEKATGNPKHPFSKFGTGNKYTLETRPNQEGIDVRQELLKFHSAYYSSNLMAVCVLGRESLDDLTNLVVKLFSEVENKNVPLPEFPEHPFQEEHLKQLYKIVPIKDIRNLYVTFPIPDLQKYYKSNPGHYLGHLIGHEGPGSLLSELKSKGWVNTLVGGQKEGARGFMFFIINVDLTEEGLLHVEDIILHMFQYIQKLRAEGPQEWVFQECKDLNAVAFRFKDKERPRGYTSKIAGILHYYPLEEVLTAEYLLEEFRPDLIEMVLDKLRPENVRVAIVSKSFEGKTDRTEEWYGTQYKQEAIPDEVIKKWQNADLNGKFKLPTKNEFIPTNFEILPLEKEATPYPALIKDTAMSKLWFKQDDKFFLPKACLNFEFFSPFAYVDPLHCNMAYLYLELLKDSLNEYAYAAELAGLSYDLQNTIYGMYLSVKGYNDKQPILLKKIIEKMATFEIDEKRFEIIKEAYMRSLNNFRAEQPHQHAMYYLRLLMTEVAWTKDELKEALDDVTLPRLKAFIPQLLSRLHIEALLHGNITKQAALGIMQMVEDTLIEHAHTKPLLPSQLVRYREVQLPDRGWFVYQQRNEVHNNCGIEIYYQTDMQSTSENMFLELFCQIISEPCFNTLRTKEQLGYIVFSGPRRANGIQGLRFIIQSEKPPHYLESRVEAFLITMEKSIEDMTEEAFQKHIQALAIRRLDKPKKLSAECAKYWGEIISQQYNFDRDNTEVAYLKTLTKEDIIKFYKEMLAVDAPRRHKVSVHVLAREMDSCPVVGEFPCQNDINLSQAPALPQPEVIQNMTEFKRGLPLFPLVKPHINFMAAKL
TMEM16A inh: blocks the mouse calcium-activated chloride channel TMEM16A. Q8BHY3. HEK293 TMEM16A/YFP iodide influx fluorescence, ionomycin. normalized B-score (activity score, 25-100; higher = stronger inhibition) at 10 µM. 310,000 tested, 1.2% active. AID 588511;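 active = ratio plate-corrected score three or more library SD toward inhibition, starting fluorescence score within five deviations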;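 note: score derived from kinetic fluorescence span divided by baseline fluorescence per well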
TMEM16A act: activates or potentiates the mouse TMEM16A chloride channel; HEK293 TMEM16A/YFP-H148Q/I152L, iodide quench fluorescence; stronger effect = lower value; B-score at 10 µM; 340,000 tested, 0.3% active;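 active = fluorescence-ratio B-score plate-corrected deviation score at least 3 library SD below zero, with starting fluorescence score within 5 deviations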;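 note: channel opened by trigger with iodide after compound preincubation; score built on the fluorescence ratio of max minus min over baseline; more negative score means more quench and so TMEM16A activation or potentiation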
IDE cell activ: IDE (human) activation, cell-based. P14735. HEK cells, FAbeta-B cleavage, fluorescence polarization; 0% vehicle, 100% cell-free pure enzyme wells. activation, % at 5.96 µM. 340,000 tested, 0.073% active. AID 493087;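 active = activation above the mean of all tested compounds plus 3 SD, set per screening campaign, cut at about 17% in these data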
Large screens that a line does not name were inactive. An excerpt weighted towards active compounds, which were near 2.7% of everything screened.

CCCn1c(SCc2nc(-c3cccs3)no2)nnc1-c1ccncc1	none
CN(C(=O)c1ccc(C#N)cc1)c1nnc(-c2cnccn2)s1	TMEM16A act -5.2
Cc1cc(C(C)(C)CC(C)(C)C)ccc1OCCOCC[N+](C)(C)Cc1ccccc1	TMEM16A inh 100
C#CCOCCOCCOCCNc1nc(N2CCN(C(=O)CCCCCCCCCCNC(=O)[C@@H](CCSC)n3cc(CCO)nn3)CC2)nc(N2CCN(C(=O)CCCCCCCCCCNC(=O)[C@H](CCCN=C(N)N)n3cc(C[C@@H](C)CC)nn3)CC2)n1	TMEM16A inh 100, TMEM16A act -26, IDE cell activ 44.8
NS(=O)(=O)c1ccc(Oc2ccc(S(N)(=O)=O)cc2)cc1	TMEM16A act -4.9
CCC(C(=O)OCC(=O)C1(O)CCC2C3CCC4=CC(=O)CCC4(C)C3C(O)CC21C)C(C)C (configuration not stated)	none (no result: CHT block, CHT allo act, IDE cell inh, TMEM16A inh)
COc1ccc(/C(O)=C/C(=O)C(=O)NNC(=O)c2ccccc2)cc1	none
Cc1csc2c(N3CCN(C(=O)Nc4ccccc4)CC3)ncnc12	TMEM16A inh 25
CCOc1ccc(NS(=O)(=O)c2cc(NC(=O)CCS(=O)(=O)c3ccc(C)cc3)ccc2OC)cc1	CHT block -5.14
CCN(CC(=O)Nc1ccc(OC)cc1)C(=O)c1ccc(N2CCCC2=O)cc1	none (no result: CHT block, CHT allo act, TMEM16A inh)
CN(C(=O)COC(=O)CNC(=O)c1ccc2ccccc2c1)c1c(N)n(Cc2ccccc2)c(=O)[nH]c1=O	none
CCSc1nnc(-c2sc3nnc(-c4ccccc4)c(-c4ccccc4)c3c2N)o1	IDE cell inh 21
CCOc1ccc(C(=O)Nc2ccc(N3CCN(C(C)=O)CC3)cc2)cc1[N+](=O)[O-]	none
NC(=O)CC(NC(=O)c1ccc(Br)cc1)c1ccc(N2CCN(c3ccccc3)CC2)c([N+](=O)[O-])c1 (configuration not stated)	none
CCCCCCCCNC(C)C(O)c1ccc(SC(C)C)cc1 (configuration not stated)	TMEM16A inh 25
O=C1c2ccccc2C(=O)N1CCc1nc(-c2ccccn2)no1	TMEM16A inh 25
CN(C)CCCN(C(=O)COc1ccccc1)c1nc2ccc(Cl)cc2s1	TMEM16A act -6
COc1ccc(/C=C2/SC(=S)N(CCCC(=O)Nc3ccccc3C(=O)O)C2=O)cc1	IDE cell activ 22
CCOC(=O)c1ccccc1NS(=O)(=O)c1ccc(C)cc1	none
CC(=O)[C@@]1(O)CC[C@H]2[C@@H]3CCC4=CC(=O)CC[C@]4(C)[C@H]3[C@@H](O)C[C@@]21C	CHT block -6.6, TMEM16A inh 100
COc1cccc(CN(Cc2ccco2)C(c2ccc(F)cc2)c2nnnn2C(C)(C)C)c1 (configuration not stated)	TMEM16A act -26
COc1ccc(C(CNC(=O)C(=O)NC2CCCCC2)N2CCN(C)CC2)cc1 (configuration not stated)	none
Cc1cc(C)nc(NC(=O)c2cc([N+](=O)[O-])cc([N+](=O)[O-])c2)n1	CHT allo act 7.2
COc1ccccc1NCC(=O)NC(=O)NC1CCCCC1	none (no result: CHT block, CHT allo act, TMEM16A inh)
Cc1cc2nc3c(=O)[nH]c(=S)[nH]c3nc2cc1NC(=O)C(F)(F)F	TMEM16A act -5.15
C/C=C(\C)C(=O)OC1[C@H](OC(C)=O)C2(CO)C(CC1(C)C)C1=CCC3C4(C)CCC(O[C@@H]5O[C@H](C(=O)O)[C@@H](O[C@@H]6O[C@H](CO)[C@@H](O)[C@H](O)[C@H]6O)[C@H](O)[C@H]5O[C@H]5O[C@H](CO)[C@@H](O)[C@H](O)[C@H]5O)[C@](C)(CO)C4CCC3(C)[C@]1(C)C[C@H]2O (some centres not stated)	TMEM16A act -16 (no result: CHT block, CHT allo act, IDE cell inh, TMEM16A inh)
Cc1ccc(S(=O)(=O)c2ccccc2)cc1S	IDE cell inh 26 (no result: TMEM16A act, IDE cell activ)
Cc1cccc(-c2ccc3c(c2)C2CC3CCN2C)c1 (configuration not stated)	none (no result: CHT block, CHT allo act, IDE cell inh, TMEM16A inh, TMEM16A act)
CN(c1ccc(C(=O)Nc2cccnc2)cc1)S(=O)(=O)c1ccccc1	TMEM16A act -4.99
O=C1C(C=NCc2ccccn2)=C(O)c2ccccc21	TMEM16A inh 25
CC(=O)Nc1sc(C)c(C)c1C(=O)OCC(=O)N(CC(C)C)c1c(N)n(Cc2ccccc2)c(=O)[nH]c1=O	TMEM16A act -6.6
Cc1ccc(NCSc2ccc(Cl)cc2)cc1	none (no result: CHT block, CHT allo act, IDE cell inh, TMEM16A inh)
Cc1cc(NC(=O)c2cncc(Br)c2)ccc1NC(=O)c1cc2ccccc2o1	IDE cell activ 18
O=C(CSc1ccccc1)NCCCN1CCOCC1	TMEM16A act -11.2
CCOc1ccccc1NC(=O)C(NCC1CCCCC1)c1ccccc1 (configuration not stated)	TMEM16A inh 25
CCOc1ccc(CCNC(=O)CSc2nn(-c3ccc(C)c(Cl)c3)c(=S)s2)cc1OCC	TMEM16A act -6
CC1(C)CCc2cc(-c3ccnc(=S)[nH]3)ccc2O1	IDE cell inh 26
Cn1c(C(=O)N2CCN(c3ccc(Cl)cc3)CC2)cc2c(=O)[nH]c3ccccc3c21	none
O=C1ON=C(c2ccccc2)/C1=C/c1ccc(-c2ccccc2[N+](=O)[O-])o1	TMEM16A inh 25, TMEM16A act -6.23
CCOc1cc(CNCc2ccncc2)cc(Br)c1OCc1ccc(F)cc1	TMEM16A inh 100
CC(=O)Nc1ccc(NC(=O)C2CC(=O)N(Cc3ccco3)C2)cc1 (configuration not stated)	none (no result: CHT block, CHT allo act, IDE cell inh, TMEM16A inh)
CN(C(=O)COc1ccccc1C(=O)NCCOc1ccccc1)c1ccccc1	TMEM16A inh 25
O=C(Nc1ccc(Oc2ccccc2)nc1)C1CCCCN1Cc1ccc(OCCO)cc1 (configuration not stated)	none
O=C(NCc1cccnc1)c1cn(CCc2ccccc2)nn1	TMEM16A inh 25
CCCSc1nc2sc3c(c2c(=O)[nH]1)CCN(Cc1ccccc1)C3	TMEM16A act -5.59
O=S(=O)(c1cccs1)N1CCN(CC(O)COc2cc(Cl)ccc2Cl)CC1 (configuration not stated)	TMEM16A inh 25, TMEM16A act -14
Nc1nc(N)nc(C2C=CCCC2)n1 (configuration not stated)	none (no result: CHT block, CHT allo act, IDE cell inh, TMEM16A inh)
C/C=C(/C)C(=O)OC1CC(C)(C)C[C@H]2C3=CC[C@@H]4[C@@]5(C)CCC(O[C@@H]6O[C@@H](C(=O)O)[C@@H](O)C(O[C@@H]7OC[C@H](O)[C@@H](O)[C@@H]7O[C@@H]7OC(CO)C(O)[C@@H](O)[C@@H]7O)C6O[C@@H]6OC(CO)C(O)C(O)C6O)[C@@](C)(CO)[C@@H]5CC[C@]4(C)[C@]3(C)CC(O)[C@@]12CO (some centres not stated)	TMEM16A act -37 (no result: CHT block, CHT allo act, TMEM16A inh)
COc1ccc(-c2ccc3c(c2)S(=O)(=O)c2cccc(C(=O)NCc4cccc(OC(F)(F)F)c4)c2C3=O)cc1OC	TMEM16A act -4.63 (no result: CHT block, CHT allo act, TMEM16A inh)
CCCCn1nc2cc(C(=O)NCCCCc3ccccc3)ccc2c1OCC	IDE cell activ 21
CC(C)CN(C(=O)COC(=O)c1cncc(Br)c1)c1c(N)n(Cc2ccccc2)c(=O)[nH]c1=O	none
CC1CN(S(=O)(=O)c2csc(C(=O)Nc3ccccc3)c2)CC(C)O1 (configuration not stated)	none
CCCOc1ccc(C(=O)NNC(=S)NC(C)=O)cc1	none
CCSc1nnc(-c2ccncc2)o1	none
